TRHR ag: agonists of human TRH receptor. P34981. TRHR cells, calcium flux fluo-8, FDSS agonist mode. activation, % at 2 µM. actives 0.18% (n = 360,000); further: 0% is about no effect
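In this calcium-flux screen, cells bearing human TRHR are dye-loaded with fluo-8, baselined for 10 cycles, then exposed to library compounds; positive kinetic calcium responses during the agonist phase mark hits, with TRH as control.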
TRHR PAM: allosterically enhances the human TRH receptor; P34981; TRHR cells, fluo-8 calcium fluorescence, EC20 TRH enhancement; enhancement, % at 2 µM; actives 0.66% (n = 360,000); in the data active means enhancement above about 30%; further: 0% is about no effect
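Enhancer read-out: after compound pinning and an initial kinetic agonist-mode read, an EC20 of TRH (10 nM final) was injected and fluo-8 calcium signal (Ex 480/Em 530) followed at 1 s/cycle for 100 cycles in TRHR-expressing cells.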
D1 agonist: human D1 receptor agonism | P21728 | HEK293 T-REx D1 cells, calcium flux, agonist mode | activation, % at 2 µM | actives 1% (n = 360,000) | AID 504660; further: 0% is about no effect
Target sequence (P21728 whole entry, looked up): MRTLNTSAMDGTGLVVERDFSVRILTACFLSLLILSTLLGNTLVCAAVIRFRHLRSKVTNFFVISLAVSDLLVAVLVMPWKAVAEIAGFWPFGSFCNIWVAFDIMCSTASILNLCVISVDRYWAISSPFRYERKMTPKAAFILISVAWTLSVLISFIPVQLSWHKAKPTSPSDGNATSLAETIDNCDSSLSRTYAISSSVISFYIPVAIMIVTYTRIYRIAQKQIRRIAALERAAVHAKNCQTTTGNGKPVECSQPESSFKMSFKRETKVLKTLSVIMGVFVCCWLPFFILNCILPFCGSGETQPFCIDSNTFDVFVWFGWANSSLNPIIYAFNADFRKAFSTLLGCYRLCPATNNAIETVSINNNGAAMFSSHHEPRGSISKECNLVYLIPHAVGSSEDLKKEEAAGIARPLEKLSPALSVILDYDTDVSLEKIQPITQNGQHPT
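Inducible HEK293 T-REx D1 cells, force-coupled to calcium signalling, were plated at 4000 cells/well with tetracycline and held overnight at 30 C. After no-wash calcium dye loading, compound-evoked calcium rise over 180 s flagged agonists.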
D1 PAM: potentiators of human D1 dopamine receptor; P21728; actives 0.036% (n = 360,000); HEK293 TREx D1 cells, calcium flux, dopamine EC20 potentiation; potentiation, % at 10 µM; in the data active means potentiation above about 30%; further: 0% is about no effect
D1 antagonist: antagonists of human D1 dopamine receptor; HEK293 TREx D1 cells, calcium flux, dopamine EC80; hits give low values; activity change, negative = inhibition, % at 10 µM; actives 3.2% (n = 360,000); AID 504652; in the data active means activity change below about -30%; further: on the % scale 0 is the no-effect control and ±100 the full control effect
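Allosteric or orthosteric antagonism assessed as attenuation of the calcium response to EC80 dopamine, added 180 s after compound, in induced HEK293 Trex D1 cells loaded with no-wash calcium dye.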
Starred values were filed as active, the others as inactive; · = no result shown; ! = a repeat was not active. Only some compounds are listed: those with a hit (about 4.6% of all), similar ones and a draw of the others. Unless noted, no stated cut-off is given here; in the data, active means activation above about 30%; inactive means the rest.

SMILES	TRHR ag	TRHR PAM	D1 agonist	D1 PAM	D1 antagonist
CC(C)CNC(=O)Nc1ccc(F)c(Cl)c1	2	-3	14	-1	-13
O=C1c2cccc3c(N4CCCCC4)ccc(c23)C(=O)N1c1ccc(O)cc1	134*	-6	359*	-3	20
Cc1nnc(SC(C)C(=O)Nc2nccs2)s1 (configuration not stated)	0	1	3	-5	-33*
Cc1ccc(CSc2nnc(SCC(=O)N/N=C/C=C/c3ccccc3[N+](=O)[O-])s2)cc1	1	7	3	3	-10
Cc1nc2cc(C(=O)NCCC3=CCCCC3)ccc2n1-c1ccc(Br)cc1	0	-3	2	-4	3
CCN(CC)C(=O)c1sc2c(c1C)c(=O)n(-c1ccc(OC)cc1OC)c(=O)n2CC(=O)Nc1ccccc1	0	-7	27	-2	2
O=C(c1ccc([N+](=O)[O-])cc1)N1CCSC1c1cccc(Cl)c1 (configuration not stated)	1	-1	3	-12	-35*
CCCCSCCCNC(=O)C1CCN(Cc2nc(-c3ccc(CC)cc3)oc2C)CC1	0	4	27	-1	-8
CCOc1ccc(CC(=O)NCCc2sc3nc(-c4ccc(F)cc4)nn3c2C)cc1	0	43*	4	-3	·
Cc1ncoc1C(=O)N1CCCC(CCC(=O)NCc2ccc(F)c(F)c2)C1 (configuration not stated)	0	-2	2	-1	-4
O=C(Oc1ccc(Cl)cc1)N1CCOCC1	0	-4	-3	0	14
Cc1ccc(NC(=S)N/N=C2/CCCCc3ccccc32)cc1	0	-3	1	-1	-6
Cc1ccc(CNC(=O)c2ccc(CSCc3ccc(Cl)cc3)o2)cc1	2	8	19	-2	-13
COc1ccc(NC(=O)CSc2nc3c(oc4ccccc43)c(=O)n2-c2ccccc2)cc1OC	0	19	-1	-5	17
COC(=O)c1ccc(NC(=O)CC2C(=O)N(c3ccc(C)cc3)C(=O)N2Cc2ccc(OC)cc2)cc1 (configuration not stated)	0	3	1	-2	-18
COc1ccc(N2CC(C(=O)N/N=C/c3cc([N+](=O)[O-])ccc3O)CC2=O)cc1 (configuration not stated)	0	39*	-1	1	-2
CCOC(=O)c1cc(S(=O)(=O)N2CCN(c3cc(Cl)ccc3C)CC2)[nH]n1	0	4	0	-1	-7
CCc1ccc(C(=O)NC(=S)NCc2cccnc2)cc1	-2	-3	3	-9	-35*
NC1=NC(=Nc2ccc(Cl)cc2)c2ccccc21	0	-4	1	-14	-41*
COC(=O)[C@H]1[C@H]2C[C@@H]3c4[nH]c5cc(OC)ccc5c4CCN3C[C@H]2C[C@@H](OC(=O)/C=C/c2cc(OC)c(OC)c(OC)c2)[C@@H]1OC	-1	-6	2	7	2
CCOC(=O)N1CCN(CCC(=O)c2ccc(OC)cc2)CC1	0	7	-2	6	-35*
CCCCN1C2CCCC1CC(NC(=O)C1CCCCC1)C2 (configuration not stated)	0	2	1	-3	-55*
CN(C)S(=O)(=O)N1CCC(Oc2cccc(C(=O)NC3CCCCCC3)c2)CC1	0	-3	14	-7	-32*
COC(=O)c1cn(-c2ccccc2)nc1-c1ccccc1	0	-5	1	-6	14
COCCNC(=O)c1ccc2c(c1)S(=O)(=O)c1cc(Cl)ccc1C2=O	1	2	0	-2	-17
SMILES	TRHR ag	TRHR PAM	D1 agonist	D1 PAM	D1 antagonist
COc1ccc(C(=O)N/N=C/c2cccnc2)cc1	1	-2	5	6	-5
CCOC(=O)c1ccc(NC(=O)CC2C(=O)N(c3ccc(F)cc3)C(=O)N2Cc2cccnc2)cc1 (configuration not stated)	0	6	-2	-1	12
CCN(CC)CCNC(=O)c1cc(-c2ccc(Br)s2)nc2ccccc12	2	-5	34*!	-1	-5
CCc1cccc(NC(=O)Nc2csc3c2CCCC3)c1	0	14	15	-4	-30*
Cc1ccc(/C=C2\Sc3ccccc3C2=O)s1	1	-5	4	-1	-13
O=C(O)Cn1c(SCCOc2ccccc2)nc2ccccc21	0	-3	4	-5	-20
Cc1ccc(C)c(NC(=O)CN2C(=O)CCc3cc(S(=O)(=O)N4CCCCC4)ccc32)c1	0	-10	-2	0	9
CN(Cc1nc(Cc2ccccc2F)no1)CC1(N2CCOCC2)CCCCC1	1	1	1	-7	0
COc1ccccc1-c1nc2c(c(SCc3cc(C)ccc3C)n1)Cc1c(CO)cnc(C)c1O2	0	2	1	-2	1
COc1cccc(C(=O)NC(C)CCc2ccccc2)c1 (configuration not stated)	-1	33*	0	-2	-1
O=C1c2cccc3c(N4CCCCC4)ccc(c23)C(=O)N1c1ccccc1O	96*	6	204*	4	-4
CN1CCN(C(=O)C2=C[C@@H](C3CC3)C[C@@H](OCc3ccc(CO)cc3)O2)CC1	0	31*	-4	3	12
CCOC(=O)COc1ccc2c(=O)c(-c3ccc(OC)c(OC)c3)c(C(=O)OCC)oc2c1	-1	-5	-1	-5	-45*
COc1cccc(NC(=O)N2CCC(n3nnc4ccccc43)CC2)c1	0	-7	20	-4	-47*
CC(=O)Cc1nsc(NC(=O)c2ccc(-c3cc(Cl)ccc3Cl)o2)n1	-1	-9	6	9	-13
CCN(CC)S(=O)(=O)c1ccc(NC(=O)COC(=O)CNS(=O)(=O)/C=C/c2ccccc2)cc1	-1	7	6	-6	-31*
Cc1ccc2c(COC(=O)CNC(=O)c3ccccc3)cc(=O)oc2c1	0	0	4	-5	-50*
N#CC1=C(N)NC(SCc2ccccc2)=C(C#N)C12CCCCC2	0	-7	19	-1	-36*
CC(C)(C)CNC(=O)c1ccc2c(c1)S(=O)(=O)c1cc(Cl)ccc1C2=O	-1	1	3	5	-33*
Cc1cc2ccccc2n1CCNC(=O)c1ccccc1	-1	4	43*	-12	-2
CCC(C(=O)Nc1cc(OC)cc(OC)c1)n1nc(-c2ccc(C)c(C)c2)ccc1=O (configuration not stated)	0	-4	4	4	-4
